Laboratory results from PubChem BioAssay AID624170 (National Center for Advancing Translational Sciences (NCATS), 2012).
In all, about 410,000 compounds went through this assay and about 850 (0.21%) were called active. Inconclusive results (about 2%) are left out. This excerpt belongs to a sample that is enriched for actives. Values without a mark were called inactive. Calls come from the whole dose curve; as a rule, active = well fitted inhibition curve with a large enough effect; inconclusive = small, poorly fitted or top-dose-only effect, or another doubt; inactive = no such curve, though single readings can be large or run the other way.

The compounds below were run against Glutaminase kidney isoform, mitochondrial (Homo sapiens) (UniProt O94925) (assay: qHTS for Inhibitors of Glutaminase (GLS)). Details: GLS enzymatic activity, qHTS titration; series mostly up to 45.5 µM; activity change, negative = inhibition: at the top concentration.
Text: Glutaminase (GLS) catalyzes the hydrolysis of glutamine into glutamate and ammonia. It plays a critical role in glutaminolysis, which is an important energy source for proliferating cells. It was shown that c-Myc, an oncogenic transcription factor known to regulate microRNAs and to stimulate cell proliferation, increases glutamine metabolism by stimulating the expression of GLS via direct suppression of miR23a and miR23b.
GLS is also thought to play a pathogenic role on HAD using a human HIV-1 infected macrophage system. […] GLS inhibition limits glutamate release and provides neuroprotection against HIV-1 infected macrophages.
The overall goal of this project is to identify small molecule inhibitors of GLS through quantitative high throughput screening (qHTS) of the MLSMR. A validated potent and selective inhibitor can be used as a tool molecule to further study the pharmacology of its target as well as explore its potential therapeutic application in cancer and inflammatory neurological disorders, such as HIV1-associated dementia (HAD) and multiple sclerosis.
NIH Chemical Genomics Center [NCGC]
NIH Molecular Libraries Probe Centers Network [MLPCN]
Assay Submitter (PI): Barbara S. Slusher, Johns Hopkins University
Three 3 uL of hKGA is dispensed into black well 1536-well plates in 45 mM KH2PO4 (pH 8.2), 0.02% Tween-20. Then 23 nL of compounds are added through pin tool transfer. To this, 1 uL of 1mM L-Glutamine and 1 uL of a solution of L-Glutamateoxidase, HRP, Amplex red are added. Plate is centrifuged for 25 sec before an initial fluorescence read is obtained on the ViewLux, after 30 min of RT incubation, the final read is taken on the ViewLux.
% is set by controls: 0 for no effect and ±100 for the full control effect; potency is the fitted concentration of half-maximal effect.

Glutaminase kidney isoform, mitochondrial (Homo sapiens), sequence (O94925 whole entry, looked up, canonical isoform): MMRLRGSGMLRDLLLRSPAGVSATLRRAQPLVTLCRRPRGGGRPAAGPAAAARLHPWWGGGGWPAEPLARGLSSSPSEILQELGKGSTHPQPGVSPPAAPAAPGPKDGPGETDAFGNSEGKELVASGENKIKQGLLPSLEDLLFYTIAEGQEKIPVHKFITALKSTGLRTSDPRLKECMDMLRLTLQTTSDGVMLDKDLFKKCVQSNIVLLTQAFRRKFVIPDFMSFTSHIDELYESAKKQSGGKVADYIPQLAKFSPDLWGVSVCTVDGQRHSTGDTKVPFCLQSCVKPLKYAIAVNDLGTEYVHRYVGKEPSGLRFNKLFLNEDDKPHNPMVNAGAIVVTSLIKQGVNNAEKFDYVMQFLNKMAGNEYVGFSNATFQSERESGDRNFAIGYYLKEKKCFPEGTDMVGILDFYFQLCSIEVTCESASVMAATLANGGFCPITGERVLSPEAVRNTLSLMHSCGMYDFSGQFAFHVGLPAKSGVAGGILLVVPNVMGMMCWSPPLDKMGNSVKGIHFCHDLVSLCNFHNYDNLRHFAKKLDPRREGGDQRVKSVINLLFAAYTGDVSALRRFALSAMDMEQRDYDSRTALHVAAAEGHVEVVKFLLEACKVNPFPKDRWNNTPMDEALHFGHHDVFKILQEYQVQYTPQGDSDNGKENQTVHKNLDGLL

Compound | Potency | activity change, negative = inhibition
Oc1ccc(/C=N/Nc2ccc(C(F)(F)F)cn2)cc1O | 11.2 µM (active) | –
COc1cc([C@@H]2c3cc4c(cc3[C@@H](O[C@@H]3O[C@@H]5CO[C@@H](C)O[C@H]5[C@H](O)[C@H]3O)[C@H]3COC(=O)[C@H]23)OCO4)cc(OC)c1OP(=O)(O)O | – | -14.1%
Cn1c(=O)c2c(nc(NCCc3ccccc3)n2Cc2ccccc2Br)n(C)c1=O | – | 4.52%
COc1ccc(N2CCN(c3cc(C)nc4nncn34)CC2)cc1 | – | 54.9%
FCOC(C(F)(F)F)C(F)(F)F | – | -0.0238%
CCC(CCC(C)C1CCC2C3CC=C4CC(O)CC[C@@]4(C)C3CC[C@@]12C)C(C)C (some centres undefined) | – | 0.242%
O=C(O)c1cccc(S(=O)(=O)Nc2ccc(O)cc2Sc2nc3ccccc3s2)c1 | 14.1 µM (active) | –
CC(NC(=O)CCc1cn(Cc2ccccc2Cl)c2ccccc12)c1ccccc1 (centres undefined) | – | -0.697%
O=C(/C=C/c1cccc(F)c1)NC1CC1 | – | 4.05%
Cc1c(Cl)cccc1NC(=O)C1CCCN(c2ncnc3onc(C)c23)C1 (centres undefined) | – | -6.23%
Cn1c(=O)n(Cc2c(F)cccc2Cl)c(=O)c2c1nc1n2CCN1c1ccc(F)cc1 | – | 0.648%
CC(O)COc1ccccc1 (centres undefined) | – | -9.16%
FC(F)(F)C1CCCN(c2nsc3ccccc23)C1 (centres undefined) | 7.94 µM (active) | –
C=CCn1c(Cn2nnc3ccccc32)nnc1SCC(=O)N/N=C/c1cc(Br)cc(OC)c1O | – | 28.5%
CCCC(=O)O[C@]1(C(=O)COC(=O)CC)CC[C@@H]2[C@@H]3CCC4=CC(=O)CC[C@]4(C)[C@H]3[C@@H](O)C[C@@]21C | – | -15.3%
CCOC(=O)Nc1ccc2c(c1)N(C(=O)CN1CCN3CCCC3C1)c1ccccc1CC2 (centres undefined) | – | 0.588%
Cc1c(O)cc2c(c1C)O[C@](C)(CCC[C@H](C)CCC[C@H](C)CCCC(C)C)CC2 | – | 1.97%
CCCC[C@H]1C(=O)N(c2ccccc2)N(c2ccc(O)cc2)C1=O | – | -6.67% [at 20 µM]
COc1ccc2c(c1)C(=O)Nc1cc(Cl)ccc1N2 | 12.6 µM (active) | –
O=C(OCc1ccccc1)c1ccc(O)cc1 | – | 16.9%
Cn1c(=O)c2c(nc(NCCNC(=O)c3ccco3)n2Cc2ccccc2F)n(C)c1=O | – | -2.17%
C=CC1=C(C(=O)O)N2C(=O)[C@@H](NC(=O)/C(=N\OCC(=O)O)c3csc(N)n3)[C@H]2SC1 | 12.6 µM (active) | –

Compound | Potency | activity change, negative = inhibition
COc1ccc(C2/C(=C(/O)c3ccccc3)C(=O)C(=O)N2c2ncccn2)cc1OC (centres undefined) | 8.91 µM (active) | –
CCOC(=O)C1=CCC2C(=O)N(Cc3ccccc3)C(=O)C12 (centres undefined) | – | 5.61%
COc1cc2c(cc1OC)[C@@H](Cc1cc(OC)c(OC)c(OC)c1)[N+](C)(CCCOC(=O)CC/C=C/CCC(=O)OCCC[N+]1(C)CCc3cc(OC)c(OC)cc3[C@H]1Cc1cc(OC)c(OC)c(OC)c1)CC2 (some centres undefined) | – | 0.105%
O=C(Nc1ccccc1Cl)N1CCC(CN2CCCCC2)CC1 | – | -5.88%
O=C(Nc1ccc(O)cc1)c1ccccc1O | – | 18.9%
CC(C)OCCCNc1nc2c(c(=O)n(Cc3ccccc3F)c(=O)n2C)n1C | 12.6 µM (active) | –
OCC(CO)NC1C[C@](O)(CO)[C@@H](O)[C@H](O)[C@H]1O (some centres undefined) | – | -5.08%
Cc1cccc(C)c1NC(=O)NC1=CCCN1C | – | -6.33%
CCCc1c2oc(C(=O)O)cc(=O)c2cc2c(=O)cc(C(=O)O)n(CC)c12 | – | -0.467%
COC(=O)CCCCC1=CCC2C(=O)C=C(O)C2C1 (centres undefined) | 12.6 µM (active) | –
COc1ccc(/C(O)=C2/C(=O)C(=O)N(CCCN(C)C)C2c2ccccc2)cc1OC (centres undefined) | – | -4.13%
COc1ccc(N2CCN(S(=O)(=O)CCNC(=O)C(c3ccccc3)c3ccccc3)CC2)cc1 | – | 6.36%
COCCCn1c(SCC(=O)NC2CCCC2)nnc1-c1ccccc1 | – | -2.76%
COc1ccc(C2=NOC3(CC(=O)N(c4ccc(Cl)cc4)C3=O)C2)c(OC)c1 (centres undefined) | – | 0.557%
Cc1cccc(C(C)C)c1NC(=O)C(NS(=O)(=O)c1cccc2nsnc12)c1ccccc1 (centres undefined) | – | -0.851%
FC(F)(F)COc1nc(N2CCCCC2)nc(N2CCNCC2)n1 | – | -3.1%
COc1cc(C[C@H]2NCCc3cc(O)c(O)cc32)cc(OC)c1OC | – | 20%
O=C(Nc1cccc(Cl)c1)c1csnn1 | – | -8.09%
Cc1ccc(Cn2c(CNC(=O)Cc3cccc(C)c3)nc3cccnc32)cc1 | – | 1.55%
CCOC(=O)Cc1cccc(-c2cc(CCCCCCc3ccc(O[C@H]4O[C@H](COC(C)=O)[C@@H](OC(C)=O)[C@H](OC(C)=O)[C@@H]4OC(C)=O)c(-c4cccc(CC(=O)OCC)c4)c3)ccc2O[C@H]2O[C@H](COC(C)=O)[C@@H](OC(C)=O)[C@H](OC(C)=O)[C@@H]2OC(C)=O)c1 | – | 3.57%
CC(=O)c1ccc(NC(=O)COc2ccccc2-c2nc(-c3ccccc3)no2)cc1 | – | 1.67%
Cc1ccc(Cl)cc1NC(=O)CCC(=O)N1CC(C)Sc2ccccc21 (centres undefined) | – | 8.36%
